High-throughput results from PubChem BioAssay.
The sample as a whole holds a higher share of hits than the screen did.
FECH block: human FECH heme synthesis enzyme inhibition; P22830; purified FECH, Ni-mesoporphyrin absorbance 550 nm; calls only at 10 µM (by protocol); 3.3% of 20,000 active; AID 1671448;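 active = enzyme reaction rate more than 3 SD below the solvent-only control wells on the same plate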;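 note: lower slope than DMSO wells means FECH inhibition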
Target sequence (P22830 whole entry, looked up): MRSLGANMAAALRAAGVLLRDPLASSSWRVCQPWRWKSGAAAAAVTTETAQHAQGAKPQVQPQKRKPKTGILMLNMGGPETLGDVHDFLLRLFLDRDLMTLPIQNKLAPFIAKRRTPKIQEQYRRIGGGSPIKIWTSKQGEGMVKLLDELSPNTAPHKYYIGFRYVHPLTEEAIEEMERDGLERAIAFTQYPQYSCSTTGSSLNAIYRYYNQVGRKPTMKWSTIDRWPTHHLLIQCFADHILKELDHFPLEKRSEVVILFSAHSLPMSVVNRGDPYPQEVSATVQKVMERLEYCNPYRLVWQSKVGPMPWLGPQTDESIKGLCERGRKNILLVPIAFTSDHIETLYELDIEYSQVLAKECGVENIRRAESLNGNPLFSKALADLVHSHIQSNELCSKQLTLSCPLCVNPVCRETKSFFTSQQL
The depositor's hits bear a star; i = inactive; + = active, no number.

SMILES	FECH block
O=C(Nc1nc2n(n1)C(c1ccc(F)cc1)C=C(c1ccc(Cl)cc1)N2)c1ccco1 (stereo not given)	i
CCCC(C(=O)Nc1cccc(OC)c1)N1Cc2ccccc2C1=O (stereo not given)	i
COC(=O)c1cc(NC(=O)CN2c3ccc(F)cc3-c3ccccc3S2(=O)=O)cc(C(=O)OC)c1	+
Cn1c(CNS(=O)(=O)c2ccc(F)c(Cl)c2)nc2cccnc21	i
COc1ccccc1C1CCN(C(=O)CCC(=O)NC2CCCC2)CC1	i
CC(=O)NCC(=O)N1CCC(c2nc(-c3ccccc3C)no2)CC1	i
COc1ccc(CNC(=O)C(c2cccc(C)c2)N(C)C)c(F)c1F (stereo not given)	i
Cc1ccc(-c2nc(C)cc(OCC(=O)Nc3ccc(C)c(F)c3)n2)cc1	+
CC(CCc1ccccc1)NC(=O)CN1CCCN(Cc2cccc(Cl)c2)S1(=O)=O (stereo not given)	i
CCCC(C(=O)Nc1ccc(OC)cc1)N1Cc2ccccc2C1=O (stereo not given)	i
CCc1oc2ccccc2c1-c1nccn1CCN(C)C	i
CC1CCCN1c1ccc(C(=O)N2CCCN(c3ncccn3)CC2)cn1 (stereo not given)	i
Cc1cccc(NC(=O)Nc2c(C)nc3nc(C)[nH]n3c2=O)c1	i
CN(C)CCNC(=O)C1CCN(c2ccc(-c3cccs3)nn2)CC1	i
Cc1ncc(CC(=O)N2CC[C@@H](c3ccc4ccccc4c3)[C@H](O)C2)c(=O)[nH]1	i
COc1ccc(OC)c(CNC(=O)c2nc3ccccc3n(C)c2=O)c1	i
CCCc1cc(=O)n2[nH]c(CNc3cccc(OC)c3)nc2n1	+
COc1ccc(-c2csc(C)n2)cc1S(=O)(=O)Nc1ccc(S(N)(=O)=O)cc1	i
CCOc1ccc(C(=O)Nc2cc(N3CCCS3(=O)=O)ccc2OC)cc1	i
Cc1nc2nc(-c3ccccc3)nn2c(Sc2ccccc2NC(=O)c2c(F)cccc2F)c1C	i
Cc1ccccc1-c1nc2nc(CNc3ccc(F)cc3)cc(=O)n2[nH]1	+
CCCCN(Cc1nc2nc(C)cc(C)n2n1)C(=O)c1ccccc1F	i
CCCCc1ccc(C(=O)N2CCc3nc(C)n(C)c(=O)c3CC2)nc1	i
Cc1cc(F)ccc1NC(=O)Cn1nc(N2CCN(c3ccc(F)cc3)CC2)ccc1=O	i
CC(=O)Nc1cccc(NC(=O)c2nc3ccccc3n(C)c2=O)c1	+
SMILES	FECH block
Cc1ccc(N(Cc2nc3nc(C)c(Cl)c(C)n3n2)C(=O)c2ccco2)cc1	i
COc1ccc(CCNC(=O)CN2c3ccc(C(C)C)cc3-c3ccccc3S2(=O)=O)cc1	i
COc1ccc(Cl)cc1Nc1nc(SC)nc(-c2ccc(Cl)cc2)c1C#N	i
COC(=O)c1scc(-c2ccccc2)c1S(N)(=O)=O	i
Cc1nc2nc(C)c(NC(=O)Nc3cccc(Cl)c3)c(=O)n2[nH]1	i
CC(C)c1nnsc1CN1CCc2[nH]nc(-c3ccc(F)c(F)c3)c2C1	i
CCOC(=O)CNS(=O)(=O)c1cc(N2C(=O)CCS2(=O)=O)ccc1C	+
Cc1ccc2cc(-c3noc(CCC(=O)N4CCC(C)CC4)n3)c(=O)[nH]c2c1	i
COc1cc(C(=O)N(Cc2nc3nc(C)cc(C)n3n2)c2cccc(C)c2)cc(OC)c1OC	i
CCc1c(C)nn(CCNC(=O)c2cnn3ccn(C)c23)c1C	i
CS(=O)(=O)c1ccc(-c2nccc(N3CCC(O)CC3)n2)cc1	i
COc1ccccc1CNC(=O)c1nc[nH]c1C(=O)N1CCc2ccccc2C1	i
O=C(c1ccccc1)N1CCC(NCc2cnn(Cc3ccccc3)c2)CC1	i
CN1CCCC(c2n[nH]c(=O)n2CCc2ccccc2)C1 (stereo not given)	i
COc1ccccc1CNC(=O)c1nc[nH]c1C(=O)N1CCC(C)CC1	i
CCCC(=O)N(Cc1nc2nc(C)cc(C)n2n1)c1cccc(C)c1	+
COc1ccccc1NC(=O)CN1CCN(Cc2ccc(F)cc2Cl)S1(=O)=O	i
CCn1c(CNS(=O)(=O)c2c(C)noc2C)nc2cccnc21	i
Cc1c(F)cccc1NC(=O)CNCCc1csc(-c2cccnc2)n1	i
CC(C)(C)c1ccc(-c2cnn(CCC(N)=O)c2)cc1	i
c1ccc(CCCn2ccnc2-c2ccccn2)cc1	i
COc1ccc(NC(=O)CN2CCCN(Cc3ccc(C)cc3)S2(=O)=O)c(OC)c1	i
O=C(CN1N=C(c2ccccc2)c2ccccc2S1(=O)=O)Nc1cccc(Cl)c1	+
Cc1nc(N)sc1C(=O)NCCCc1ccco1	i
